# Screens (PubChem BioAssay)
# HCV inhibitor – HCV inhibition. Huh7.5.1 HCVcc-Cre infection, luciferase reporter, 44 h. Potency, µM (series often up to 41.8 µM), usual class: inhibitors. actives 3.4% (n = 340,000). AID 651820
#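 Compounds are dispensed onto cells plated 4 h earlier at 1,000 per well, with HCVcc-Cre virus (about 0.5 moi) added next. Following 44 h of culture, luminescent signal is measured for 15 sec after 15 min with substrate at room temperature.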
# HCMV antiviral – human cytomegalovirus inhibition | HFF cells, HCMV-luciferase reporter, 72 h; hits give low values | activity change, negative = inhibition, % at 57.5 µM | actives 4.5% (n = 410,000); in the data active means activity change below about -60%; inconclusive means no clear call, values can overlap the other calls; inactive means above about -39%
#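 Two compound doses tested in HFFs infected with HCMV-luciferase, MOI 1 PFU/cell, 72 h at 37C. Lysate luminescence read with OneGlo; data normalized against buffer-only and 10uM Salinomycin inhibitor controls.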
# Cycloheximide cs – affects cycloheximide protein synthesis inhibition readout, counter-screen; cell reporter, cycloheximide protein synthesis inhibition counterscreen; AID 2314; actives 12% (n = 300,000); max response, %; in the data active means max response mostly above about 13%, no sharp cut-off; inactive means mostly below about 14%; further: read at 38.3 µM for the half of the compounds with a filed dose
# Shiga inhibitor – inhibitors of Shiga toxin in Vero cells | Vero cells, Shiga toxin protein synthesis inhibition reporter | inhibition, % at 38.7 µM | actives 9.2% (n = 290,000); in the data active means inhibition mostly above about 28%, no sharp cut-off; inactive means mostly below about 43%
# Pf growth 96h – P. falciparum growth inhibition at 96 hours. AID 504834. Potency, µM (doses to about 28.7 µM), most hits filed as inhibitors. actives 6.9% (n = 320,000). P. falciparum luciferase reporter growth, 96 h
#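 P. falciparum expressing integrated firefly luciferase, in erythrocytes at 2% hematocrit, 0.05% parasitemia, incubated with compounds 96 h at 37 C, 5% CO2. Growth inhibition read as loss of luminescence; two-generation exposure targets delayed-death apicoplast inhibitors.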
# Pf growth 48h – inhibits P. falciparum growth in the first generation, 48 h | P. falciparum luciferase growth in erythrocytes, 48 h | Potency, µM (series often up to 28.7 µM), actives largely listed as inhibitors | actives 5.9% (n = 310,000) | AID 504832
#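 Luciferase-expressing parasites in RBCs, 2% Hct / 0.1% parasitemia final; RPMI 1640 + 0.5% Albumax; 37 C, 5% CO2, one generation; luminescence read-out, lower signal = inhibition.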
# A number is an active result; – = inactive; ? = inconclusive; · = no result shown; + = active, no number; ! = a repeat was not active; [ ] = remark or other dose. In the library only some 21% were active in any assay of this set; here they are far more common. Unless noted, the call rests on the fitted dose curve; in most records, active means well fitted inhibition curve with a large enough effect; inconclusive means small, poorly fitted or top-dose-only effect, or another doubt; inactive means no such curve, though single readings can be large or run the other way.
SMILES,HCV inhibitor,HCMV antiviral,Cycloheximide cs,Shiga inhibitor,Pf growth 96h,Pf growth 48h
CCOC(=O)c1ccc(CN2C(=O)C(n3cccc3)c3ccccc32)o1 (stereo not drawn),·,–,·,·,·,·
CN(C)C1=NC[C@H](Cc2ccccc2)N1CC1CCC(C(C)(C)C)CC1 (stereo partly drawn),–,·,–,–,?,?
Cc1cc(C)cc(OCC(=O)NC2CCCc3ccccc32)c1 (stereo not drawn),?,–,–,–,8.3µM,?
CCOC(=O)[C@@H]1[C@H]2COc3ccccc3[C@H]2N2C(=O)N(c3cccc(Cl)c3)C(=O)[C@]12C,–,–,·,·,·,·
COc1ccc(N=C2SC(CC(=O)Nc3ccc(F)cc3)C(=O)N2Cc2ccco2)cc1 (stereo not drawn),–,–,–,–,?,?
CC(O)CNc1nc2sc3c(c2c(=O)n1Cc1ccco1)CCCCC3 (stereo not drawn),–,–,25.5,35.7,–,?
CN(C)/C=C(\C#N)C(=O)N/N=C/c1ccc(Cl)cc1,–,–,–,–,–,–
COc1ccc(-n2nc(C(=O)NCC(=O)Nc3ccc(F)cc3)c3ccccc3c2=O)cc1,–,–,–,–,–,11.7µM
O=c1c2ccccc2c(=O)n(-c2ccccc2)n1-c1ccccc1,–,–,·,·,·,·
O=C(NC1CCCCC1)N1CCN(c2nc(-c3ccccc3)cs2)CC1,10µM,?,–,–,?,–
N#Cc1ccc(-c2ccc(OCC(O)CN3CCCCC3)cc2)cc1 (stereo not drawn),?,–,–,–,?,?
Cc1ccc(NC(=O)C(=O)NN=C2CCCC2)cc1C,–,-104,10,–,–,–
N=C1C(c2ccccc2)=C(O)CN1CCCO,–,–,–,–,15µM,?
CCCc1cc(C(=O)NC2CCCN(Cc3ccccc3F)C2)no1 (stereo not drawn),–,?,–,–,10µM,–
CCOC(=O)N1CCN(C(=S)Nc2ccc(C)cc2)CC1,–,–,–,–,–,–
Cc1cccc(CNC(=O)C(C)n2nc(C)c3c(C)n(-c4ccccc4)nc3c2=O)c1 (stereo not drawn),10µM,–,–,–,10µM,?
NC(=O)c1ccnc2c(O)cccc12,·,–,·,·,11.7µM,?
Cc1c(C(C)CCCO)oc(=O)c2c1Oc1c(C)c(C(C)C[C@H](C)O)oc(=O)c1C2 (stereo partly drawn),–,–,·,·,?,?
Cc1ccc(C(=O)Nc2ccc(C(=O)N3CCCCC3)cc2)o1,–,–,26,52,–,–
CC(Oc1ccc(Cl)cc1Cl)C(=O)Nc1ncccn1 (stereo not drawn),–,–,22,–,?,·
CCOC(=O)c1c(S(=O)(=O)N2CCC(C)CC2)c(C)n(C)c1C,–,–,–,–,8.3µM,–
CC1CCN(S(=O)(=O)c2ccc3c(c2)oc(=O)n3CC(=O)N2c3ccccc3CC2C)CC1 (stereo not drawn),13µM,–,–,–,–,·
Cc1ccc(C(=O)NCCc2cccc(Cl)c2)cc1[N+](=O)[O-],?,–,38,+,?,–
Brc1ccc(-c2nnc(-c3ccccc3Br)o2)cc1,–,–,81.6,92.5,–,–
Cc1ccc(CNc2nc3ccccc3n3c(C)nnc23)cc1,·,–,·,·,·,·
SMILES,HCV inhibitor,HCMV antiviral,Cycloheximide cs,Shiga inhibitor,Pf growth 96h,Pf growth 48h
Cc1cc(C)n(-c2ncnc3sc4c(c23)CCCC4)n1,–,–,–,–,13µM,–
CN(C)C(CNc1ncnc2sc3c(c12)CCCC3)c1ccco1 (stereo not drawn),?,–,14.9,–,–,–
CCOc1ccc2nc(NC(=O)c3ccccc3)sc2c1,·,–,·,·,·,·
Clc1ccc(CSc2nnc(-c3ccncc3)o2)cc1,?,-70,–,–,–,–
Cc1ccc(S(=O)(=O)N(CCC(=O)N2CCOCC2)c2ccccc2)cc1,–,–,·,·,–,?
C#CCOCCOCCOCCNc1nc(N2CCN(C(=O)CCCCCCCCCCNC(=O)[C@@H](CCC(=O)O)n3cc(CCCCCN)nn3)CC2)nc(N2CCN(C(=O)CCCCCCCCCCNC(=O)[C@H](CO)n3cc(CCCSC)nn3)CC2)n1,–,·,·,·,?,4.7µM
CCc1cnc2c(c1SCC(=O)Nc1ccc(Cl)cc1)c(=O)n(C)c(=O)n2C,·,–,·,·,·,·
CC1(NC(=S)Nc2ccccc2)CCS(=O)(=O)C1 (stereo not drawn),–,–,–,–,–,–
CN1CCN(NC(=O)c2cccc(C(F)(F)F)c2)CC1,?,–,–,–,–,–
COc1cccc(-c2cc(NC=O)c3ncc(-c4cccc(C(=O)N(C)C)c4)n3c2)c1,·,–,·,·,·,·
O=C(Nc1ccc(N2CCCCC2)cc1)c1ccc(F)cc1F,–,–,42,45,–,–
CC(OC(=O)c1snc(C(=O)NC2CCCCC2)c1N)C(=O)NC(C)(C)C (stereo not drawn),?,?,–,–,–,?
CCc1cccc(CC)c1NC(=S)NCCc1c(C)[nH]c2ccccc12,?,-71,–,–,13µM,13µM
CCOC(=O)N=Nc1c(O)n(Cc2ccccc2)c2ccccc12,–,–,28.9,46.1,–,–
COc1ccc(C2=Nn3c(nnc3-c3ccccc3Cl)SC2)cc1OCC1CC1,·,-66,·,·,·,·
CC(C)c1ccc(NC2CCCN(C(=O)CCc3cnn(C)c3)C2)cc1 (stereo not drawn),–,–,–,–,7.38µM,–
COc1ccc(NC(=O)CCN2C(=O)c3ccccc3C2=O)c(OC)c1,–,–,–,–,–,–
O=C(Cc1ccc([N+](=O)[O-])cc1)NCc1ccccc1Cl,–,–,–,–,–,–
Cc1cc(NC(=O)CSc2nnc(-c3ccccc3C)n2C)no1,–,–,·,·,–,?
CCCOc1ccc(C(=O)CCN2CCCCC2)cc1,–,–,–,–,·,–
O=C(NC12CC3CC(CC(C3)C1)C2)N1CCN(c2nc(-c3ccccc3)cs2)CC1,–,–,–,–,?,?
O=C1NN=C(CSc2n[nH]c(=S)s2)CS1,–,–,–,–,–,–
O=C(Nc1nncs1)c1cccnc1Cl,–,–,–,–,–,–
O=C(CSc1nnnn1C1CCCC1)Nc1cccc(NC(=O)c2ccco2)c1,–,-70,–,–,?,–
CCCCCCCCC[n+]1cccc2c3ccccc3ccc21,4.5µM,·,–,–,–,0.17µM
COc1ccc(CNC(=O)C2CCN(C(=O)c3cccc(Cl)c3)CC2)cc1,–,–,–,–,–,–
CC(C)c1ccc(CN(C(=O)c2cccs2)C2CCS(=O)(=O)C2)cc1 (stereo not drawn),–,-68.9,–,–,?,?
Cc1cc(N2C(=O)C(O)=C(C(=O)c3cc4ccccc4o3)C2c2cccs2)no1 (stereo not drawn),–,–,19,–,–,–
